Screening results from PubChem.
This is a sample that favours compounds with a hit; in the whole collection about 2.9% have one here.
APOBEC3G inh: APOBEC3G DNA deaminase inhibitors, primary screen, biochemical, fluorescence, single-stranded DNA substrate, uHTS | DNA dC->dU-editing enzyme APOBEC-3G (Homo sapiens), Q9HC16 | recombinant A3G, ssDNA deamination FAM/TAMRA fluorescence | inhibition, % at 20 µM | hit rate 0.28% among 330,000;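 active = inhibition of at least 40% at 20 µM, with no more than 30% in the related APOBEC3A deaminase screen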;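 also: plate controls were DMSO wells with A3G for no effect and wells lacking A3G enzyme for full effect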
Target sequence (Q9HC16 whole entry, looked up): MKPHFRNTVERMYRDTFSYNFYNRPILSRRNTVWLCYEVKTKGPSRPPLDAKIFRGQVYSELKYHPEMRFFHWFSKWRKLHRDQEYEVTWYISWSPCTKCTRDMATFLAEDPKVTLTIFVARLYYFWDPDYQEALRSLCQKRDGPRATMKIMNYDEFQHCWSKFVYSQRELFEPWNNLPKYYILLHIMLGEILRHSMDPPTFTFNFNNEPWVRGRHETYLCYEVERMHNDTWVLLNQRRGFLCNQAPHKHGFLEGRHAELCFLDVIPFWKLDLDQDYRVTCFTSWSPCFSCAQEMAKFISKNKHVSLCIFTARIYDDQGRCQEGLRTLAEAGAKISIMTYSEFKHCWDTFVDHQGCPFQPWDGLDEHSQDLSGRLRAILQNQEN
PfG6PD inh: PfG6PD enzyme inhibitors, primary screen, biochemical, fluorescence intensity, uHTS | PfGluPho enzyme, NADPH resazurin-diaphorase fluorescence | hit rate 0.78% among 350,000 | glucose-6-phosphate dehydrogenase-6-phosphogluconolactonase (Plasmodium falciparum 3D7) | AID 504690, 2011 | inhibition, % at 20 µM;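 active = inhibition reaching at least a set limit at 20 µM in the primary screen, cut at about 59% in these data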;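 also: 0% = DMSO wells with substrate and 100% = DMSO wells lacking glucose-6-phosphate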
H9c2 protect: cardioprotection against H2O2-induced cell death, primary screen, uHTS, H9c2 cells, ATPLite luminescence | H9c2 cardiomyocytes, H2O2 injury protection, 2 h | protection from H2O2 cell death, % at 20 µM | hit rate 0.63% among 360,000;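 active = compounds giving at least 50% protection of heart cells from peroxide-induced death in the single-dose screen, raw or plate-pattern-corrected value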;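 also: 0% = DMSO wells with peroxide and 100% = DMSO wells without peroxide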
TAG inh: inhibitors of triacylglycerol accumulation, primary screen, cell-based, uHTS, fluorescence, H9c2; H9c2 cells, Nile Red lipid (TAG) fluorescence; cells loaded with 200 µM oleic acid; AID 651582, 2012; hit rate 0.66% among 230,000; inhibition, % at 12.5 µM;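 active = pattern-corrected inhibition of lipid staining of at least 50% with the nuclear-stain viability signal not falling by more than 50%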;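 also: 0% = DMSO wells and 100% = triacsin C control wells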
APOBEC3A inh: APOBEC3A ssDNA deaminase inhibitors, primary screen, selectivity assay for APOBEC3G inhibitor project, biochemical, FAM/TAMRA oligo cleavage fluorescence; AID 493011, 2011; hit rate 0.41% among 330,000; recombinant A3A, FAM/TAMRA ssDNA deamination fluorescence; inhibition, % at 20 µM; DNA dC->dU-editing enzyme APOBEC-3A (Homo sapiens), P31941;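 active = at least 40% inhibition at 20 µM here, with at most 30% in a related deaminase screen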;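 also: plate controls were A3A with DMSO for no effect and wells lacking A3A enzyme for full effect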
Target sequence (P31941 whole entry, looked up): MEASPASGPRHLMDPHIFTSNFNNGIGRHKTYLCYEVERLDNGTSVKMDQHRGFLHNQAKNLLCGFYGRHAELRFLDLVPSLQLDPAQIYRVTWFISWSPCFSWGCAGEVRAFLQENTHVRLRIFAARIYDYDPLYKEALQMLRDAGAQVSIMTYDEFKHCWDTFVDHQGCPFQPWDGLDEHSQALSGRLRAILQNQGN
NadD inh: inhibitors of S. aureus NadD, primary screen, biochemical, colorimetric, uHTS; inhibition, % at 20 µM; hit rate 0.78% among 360,000; purified NadD enzyme, colorimetric absorbance read-out; in the data active = inhibition above about 26%
PfGluPho conf: PfG6PD inhibitors, hit retest, confirmation, biochemical, fluorescence intensity, single concentration. shares compounds with PfG6PD inh. recombinant PfGluPho, NADPH-diaphorase-resazurin fluorescence. inhibition, % at 20 µM. hit rate 34% among 2,400. AID 504753, 2011;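 active = inhibition of at least 50% at 20 µM in any single replicate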;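 also: 0% = DMSO with substrate and 100% = DMSO lacking glucose-6-phosphate substrate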
Diaph ctr 10uM: diaphorase inhibitors and chemical oxidizers, confirmation, counter-screen for P. falciparum G6PD inhibitor project, biochemical, fluorescence intensity, 10 µM NADPH. hit rate 39% among 820. inhibition, % at 20 µM. shares compounds with PfG6PD inh. diaphorase-coupled resazurin reduction, NADPH 10 uM. AID 504862, 2011;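 active = average inhibition reaching 50% or more with the compound at 20 µM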;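 also: resorufin red fluorescence formed as diaphorase reduces resazurin using NADPH; 0% = DMSO with enzyme and 100% = DMSO without enzyme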
Diaph ctr 30uM: diaphorase inhibitors and chemical oxidizers, confirmation, counter-screen for P. falciparum G6PD inhibitor project, biochemical, fluorescence intensity, 30 µM NADPH | shares compounds with PfG6PD inh | Diaphorase/resazurin coupled assay, resorufin fluorescence | inhibition, % at 20 µM | hit rate 29% among 820;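 active = inhibition averaging 50% or more, tested at 20 µM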;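 also: 0% = DMSO with enzyme and 100% = DMSO wells lacking diaphorase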
* marks the source's active call; other numbers are inactive results; nt = not tested or not shown.

SMILES | APOBEC3G inh | PfG6PD inh | H9c2 protect | TAG inh | APOBEC3A inh | NadD inh | PfGluPho conf | others
COc1ccc(OC)c(C2CC(=O)N3CN(c4ccc(C)c(Cl)c4)CSC3=C2C#N)c1 (stereo unspecified) | 36 | 78* | -8 | 4 | 0 | 16 | 14
C=COC(=O)CSc1nc(-c2cccs2)ccc1C#N | -3 | -11 | 6 | nt | 1 | -10 | nt
CCc1nnc(NC(=O)CCC(=O)N2CCN(Cc3ccccc3)CC2)s1 | -8 | 3 | 15 | nt | -5 | 0 | nt
CCCC(=O)Nc1nc2ccc(OCC)cc2s1 | -8 | -10 | -17 | 15 | 0 | -2 | nt
Cc1ccccc1-n1ccnc1SCC(=O)NC1CCCC1 | -6 | -3 | -2 | nt | -4 | 3 | nt
COc1cc(OC)c(N2CC(C(=O)NCCC3=CCCCC3)CC2=O)cc1Cl (stereo unspecified) | -2 | 1 | 0 | 19 | 1 | 4 | nt
NS(=O)(=O)c1ccc(CNC(=O)/C=C/c2cccc(Cl)c2)cc1 | -5 | 1 | 3 | 7 | 0 | -6 | nt
Cc1ccc(/C=C/C(=O)NCc2cccs2)c(C)c1 | -6 | 88* | -10 | 4 | -5 | -2 | 29
Nc1cccc(-c2nc3ccc(C(=O)c4ccccc4)cc3[nH]2)c1 | -5 | 62* | -11 | nt | -7 | 4 | 14
COc1cc(C(=O)ON=C2C=C(C)C(=O)C(C)=C2)cc(OC)c1OC | -6 | 80* | -17 | 14 | -3 | -5 | 64* | Diaph ctr 10uM=-1;Diaph ctr 30uM=8
CN1C2CCC1/C(=C\c1ccc(F)cc1)C(=O)/C2=C/c1ccc(F)cc1 | -10 | 4 | -2 | nt | -4 | -8 | nt
CCCCN1C(=O)C2ON(c3ccccc3C)C(c3ccco3)C2C1=O (stereo unspecified) | -3 | 73* | 1 | nt | -1 | -2 | 19
COc1ccc2cc(C3=CC(=O)CCC3)ccc2c1 | nt | 79* | -16 | -7 | nt | -3 | 35
O=C(/C=C/C(Cl)(Cl)Cl)Nc1ccc(Cl)cc1 | nt | 96* | -14 | 10 | nt | 0 | 18
O=C(NCc1ccco1)C1CC(=O)N(c2ccc(Cl)cc2)C1 (stereo unspecified) | -4 | 2 | -9 | 0 | 2 | -4 | nt
FC(F)(F)c1cccc(-c2nc3nc(Cl)c(Cl)nc3[nH]2)c1 | -10 | 102* | -16 | nt | -5 | -3 | 76* | Diaph ctr 10uM=77*;Diaph ctr 30uM=57*
CCCCn1c(N)c(-c2nc3ccccc3o2)c2c([N+](=O)[O-])nn(CC)c(=O)c21 | -7 | -14 | 2 | nt | 2 | 16 | nt
CC1=C(C(=O)N2CCOCC2)CC(CC(=O)NC2CCCCC2)C(=O)N1Cc1ccc(F)cc1 (stereo unspecified) | nt | -47 | 29 | 10 | nt | 5 | nt
O=C(Nc1nnc(CSCc2ccc(F)cc2)s1)c1cccc([N+](=O)[O-])c1 | -9 | 73* | -6 | nt | -8 | -5 | 44
COc1ccc(NS(=O)(=O)c2cccc(C(=O)N/N=C(/C)c3ccc(-n4ccnc4)cc3)c2)cc1 | nt | 4 | 10 | 0 | nt | 16 | nt
C#CCOCCOCCOCCNc1nc(N2CCN(C(=O)CCCCCCCCCCNC(=O)[C@H](CCCN=C(N)N)n3cc(C[C@@H](C)CC)nn3)CC2)nc(N2CCN(C(=O)CCCCCCCCCCNC(=O)[C@@H]([C@H](C)CC)n3cc(CCCCCN)nn3)CC2)n1 | 4 | nt | nt | nt | 2 | nt | nt
CCc1cccc(C)c1NC(=O)C1CCCN1C(=O)NCc1ccccc1 (stereo unspecified) | -9 | 3 | -1 | nt | -2 | -2 | nt
Cc1cc(-n2c(C)cc(C(=O)COc3ccccc3[N+](=O)[O-])c2C)no1 | -12 | 10 | 0 | 18 | -3 | -7 | nt
c1cc2c(cc1NC1CCCCCC1)OCO2 | 2 | 62* | 0 | nt | -10 | 9 | 61* | Diaph ctr 10uM=2;Diaph ctr 30uM=-2
COc1ccccc1/C=N/NC(=O)CSc1ccc2ccccc2n1 | -9 | 119* | 0 | nt | -4 | -7 | 85* | Diaph ctr 10uM=97*;Diaph ctr 30uM=86*
SMILES | APOBEC3G inh | PfG6PD inh | H9c2 protect | TAG inh | APOBEC3A inh | NadD inh | PfGluPho conf | others
NNC(=O)CSc1cccc2cccnc12 | -6 | 4 | 4 | nt | 0 | 0 | nt
COCCN(C(=O)c1ccc(C)c(S(=O)(=O)N2CCOCC2)c1)c1c(N)n(CC(C)C)c(=O)[nH]c1=O | nt | -4 | 14 | 13 | nt | 4 | nt
Cc1ccsc1/C=N/NC(=O)CSCc1ccc(Cl)cc1 | -3 | 114* | -18 | nt | 5 | 4 | 65* | Diaph ctr 10uM=78*;Diaph ctr 30uM=58*
Cc1ccc(/C=C/C(=O)N2CC(C)CC(C)C2)o1 (stereo unspecified) | 28 | 72* | -29 | -9 | 1 | 2 | 29
Nc1cc(Cc2ccccc2)ccc1O | nt | 35 | 25 | 9 | nt | 3 | nt
O=C(CNC(=O)c1[nH]cnc1C(=O)N[C@@H](Cc1ccccc1)C(=O)OCc1ccccc1)OCc1ccccc1 | -10 | 9 | 10 | -8 | -5 | 5 | nt
Cc1ccc(Cl)cc1NC(=O)C1C2CCC(O2)C1C(=O)O (stereo unspecified) | -18 | 13 | 5 | nt | -4 | -7 | nt
COc1ccc([N+](=O)[O-])cc1/C=N/NC(=O)CNC(=O)c1cccc(F)c1 | -6 | 70* | 27 | nt | -2 | 5 | 22
COC(=O)c1cc(C)nc2c1C(=O)C(=O)C=C2N1CCOCC1 | -6 | 105* | -10 | nt | 3 | 7 | 101* | Diaph ctr 10uM=99*;Diaph ctr 30uM=103*
